Assay outcomes from PubChem.
Only some compounds are listed: those with a hit (about 12% of all), similar ones and a draw of the others.
BAZ2B inh: blocks human BAZ2B; AlphaScreen BAZ2B-H3K14Ac peptide displacement; Potency, µM (doses to about 114 µM), for inactives: top-dose activity change, negative = inhibition, actives largely listed as inhibitors; 360,000 tested, 4.4% active; Q9UIF8; note: potency is the fitted concentration of half-maximal effect; % is set by controls: 0 for no effect and ±100 for the full control effect; nearly all actives have a fitted effect of over 60% in size
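In this displacement format the biotinylated H3(5-23) peptide acetylated at Lys14 serves as ligand at 50 nM, with BAZ2B at 50 nM in PBS pH 7.4 containing 0.01% Tween-20. Donor and acceptor beads are 10 ug/mL final.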
PI5P4K alpha inh: blocks human PI5P4K alpha kinase activity; P48426; PI5P4Kalpha enzyme, ADP-Glo luminescence, 60 min; hits give low values; max response, %; 330,000 tested, 1.2% active; AID 652105; active = max response of -50% or lower; inconclusive = between -30% and -50%; inactive = -30% or higher; note: value at the top dose of about 77 µM; % is set by controls: 0 for no effect and ±100 for the full control effect
Target sequence (P48426 whole entry, looked up): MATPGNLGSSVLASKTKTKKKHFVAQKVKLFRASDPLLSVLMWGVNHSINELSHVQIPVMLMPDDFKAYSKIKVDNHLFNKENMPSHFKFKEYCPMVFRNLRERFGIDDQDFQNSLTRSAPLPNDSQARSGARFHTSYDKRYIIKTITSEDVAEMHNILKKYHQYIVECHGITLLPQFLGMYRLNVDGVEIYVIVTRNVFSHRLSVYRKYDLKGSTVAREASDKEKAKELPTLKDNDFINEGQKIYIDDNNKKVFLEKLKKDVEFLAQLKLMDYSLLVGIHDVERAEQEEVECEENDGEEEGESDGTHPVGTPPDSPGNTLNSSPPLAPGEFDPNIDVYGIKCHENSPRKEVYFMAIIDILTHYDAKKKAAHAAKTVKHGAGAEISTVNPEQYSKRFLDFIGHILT
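Controls without substrate or without enzyme flank wells where PI5P4Kalpha converts substrate using 5 microM ATP (final). Incubation lasts 60 minutes at room temperature; ADP formed is read by ADP-Glo luminescence.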
PLK1 PBD block: blocks phosphopeptide binding to human PLK1 polo-box domain; P53350; Plk1 PBD binding of FITC phosphopeptide, fluorescence polarization; Potency, µM, for inactives: max response, negative = inhibition, most hits filed as inhibitors; 360,000 tested, 2.8% active; AID 720504; note: potency is the fitted concentration of half-maximal effect; series mostly up to about 57 µM; % is set by controls: 0 for no effect and ±100 for the full control effect; nearly all actives have a fitted effect of over 65% in size
G9a inh: G9a (human) methyltransferase inhibition. Q96KQ7. G9a H3K9 monomethylation, AlphaScreen, 2 h. Potency, µM (doses to about 102 µM), without a hit: top-dose activity, negative = inhibition, hits mostly inhibitors. 350,000 tested, 8.8% active; note: potency is the fitted concentration of half-maximal effect; % is set by controls: 0 for no effect and ±100 for the full control effect; nearly all actives have a fitted effect of over 75% in size
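G9a (20 nM) preincubated 15 min RT with compounds, then 500 nM biotinylated H3K9 peptide and 20 uM SAM added; 2 h RT reaction. Monomethyl-H3K9 product detected by AlphaScreen with anti-H3K9me1 antibody, streptavidin donor and anti-rabbit IgG acceptor beads.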
HP1b chromo inh: blocks HP1-beta chromodomain binding to methylated histone tails | P83916 | AlphaScreen HP1-beta / biotin-H3K9me3 peptide binding | Potency, µM (highest dose often 114 µM), for the others: at the highest dose activity change, negative = inhibition, most hits filed as inhibitors | 390,000 tested, 0.56% active | AID 540317; note: potency is the fitted concentration of half-maximal effect; nearly all actives have a fitted effect of over 70% in size
Target sequence (P83916 whole entry, looked up): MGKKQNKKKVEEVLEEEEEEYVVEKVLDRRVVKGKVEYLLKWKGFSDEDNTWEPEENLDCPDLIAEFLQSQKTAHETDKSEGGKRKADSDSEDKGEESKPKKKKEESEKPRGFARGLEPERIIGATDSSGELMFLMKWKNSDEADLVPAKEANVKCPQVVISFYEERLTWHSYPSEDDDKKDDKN
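AlphaScreen: HP1-beta (50 nM) preformed 30 min with biotin-H3(1-18)K9me3 peptide (50 nM) in PBS pH 7.4, 0.01% Tween-20. Compound added for 30 min at RT, then streptavidin donor/nickel chelate acceptor beads (10 ug/mL) for 30 min.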
JMJD2A Tudor: blocks the human JMJD2A Tudor domain; Potency, µM (doses to about 114 µM), without a hit: at the top dose activity change, negative = inhibition, hits mostly inhibitors; AlphaScreen JMJD2A-Tudor / H3K4me3 peptide binding; AID 504339; 390,000 tested, 4.4% active; note: potency is the fitted concentration of half-maximal effect; % is set by controls: 0 for no effect and ±100 for the full control effect; nearly all actives have a fitted effect of over 50% in size
* marks the source's active call; other numbers are inactive results; [ ] = remark or other dose. Unless noted, calls come from the whole dose curve; as a rule, active = well fitted curve in the direction sought with a large enough effect; inconclusive = small, poorly fitted or top-dose-only effect, or another doubt; inactive = no such curve, though single readings can be large; an effect the other way counts as inactive or inconclusive.

How did COc1ccc(-n2c(CNC(=O)COc3ccc(Cl)cc3Cl)n[nH]c2=S)cc1 do in these assays?
BAZ2B inh: 0.3%; PI5P4K alpha inh: 8.0; PLK1 PBD block: 2.4%; G9a inh: 7.94µM*; HP1b chromo inh: 72.6%; JMJD2A Tudor: -6.1%

How did CCCn1c(Cc2ccccc2)n[nH]c1=S do in these assays?
BAZ2B inh: 1.9%; PI5P4K alpha inh: -8.6; PLK1 PBD block: -3.9%; G9a inh: inconclusive; HP1b chromo inh: 5.1%; JMJD2A Tudor: 7.08µM*

How did CCCNc1ncc2c(=O)[nH][nH]c(=O)c2n1 do in these assays?
PI5P4K alpha inh: -55.3*; PLK1 PBD block: -8.2%; HP1b chromo inh: 3.5%; JMJD2A Tudor: 20µM*

What do the screens show for `CCC(=O)NC1=C(Nc2ccc(N)cc2)C(=O)c2ccccc2C1=O`?
BAZ2B inh: inconclusive; PI5P4K alpha inh: -23.9; PLK1 PBD block: -9.8%; G9a inh: 50.1µM*; HP1b chromo inh: inconclusive; JMJD2A Tudor: -22.7%

How did CCOC(=O)c1ccc(O)c(-n2cc3c(c2-c2ccccc2)c(=O)n(C)c(=O)n3C)c1 do in these assays?
PI5P4K alpha inh: -2.4; PLK1 PBD block: -11.2%

What do the screens show for `COc1ccc(C)cc1NC(=O)CN1CCN(c2ccc(F)cc2)CC1`?
BAZ2B inh: inconclusive; PI5P4K alpha inh: 13.7; PLK1 PBD block: -7.9%; G9a inh: -14.5%[59 µM]; HP1b chromo inh: -8.8%; JMJD2A Tudor: inconclusive

What do the screens show for `COc1ccc(-c2noc(-c3ccc(NCc4ccco4)c([N+](=O)[O-])c3)n2)cc1OC`?
BAZ2B inh: -11.2%; G9a inh: -8.7%[59 µM]; HP1b chromo inh: 18.1%; JMJD2A Tudor: -7.9%

Results for COc1ccccc1COC(=O)N/C=C/c1ccco1 ?
BAZ2B inh: inconclusive; PI5P4K alpha inh: -19.4; PLK1 PBD block: -17.2%; G9a inh: 20µM*; HP1b chromo inh: 6.2%; JMJD2A Tudor: -31.5%

How did CCOc1ccc(C2c3[nH]c4ccccc4c3CCN2C(=O)CCc2ccccc2)cc1 (stereo not drawn) do in these assays?
BAZ2B inh: 3.2%; G9a inh: -43.1%[59 µM]; HP1b chromo inh: 20.4%[57 µM]; JMJD2A Tudor: inconclusive

What do the screens show for `Cc1[nH]ccc(=O)c1Oc1ncc(C(F)(F)F)cc1Cl`?
BAZ2B inh: -10.1%; PI5P4K alpha inh: -1.1; PLK1 PBD block: 3.3%; G9a inh: 56.2µM*; HP1b chromo inh: 20.6%; JMJD2A Tudor: -15.3%

Results for COc1ccc(OC)c(CCNC(=O)c2nc(-c3ccc(Cl)cc3)n3c2CCCCC3)c1 ?
BAZ2B inh: 15.8µM*; G9a inh: 14.1µM*; HP1b chromo inh: -20.8%; JMJD2A Tudor: 28.2µM*

How did Cc1nc(Nc2ccc(S(N)(=O)=O)cc2)sc1-c1ccccc1 do in these assays?
BAZ2B inh: inconclusive; PLK1 PBD block: -6.5%; G9a inh: 31.6µM*; HP1b chromo inh: -18.7%; JMJD2A Tudor: inconclusive

Results for CCCCOc1ccc(NC(=O)Cn2nnnc2-c2ccccc2F)cc1 ?
BAZ2B inh: -0.4%; G9a inh: inconclusive; HP1b chromo inh: 35.3%; JMJD2A Tudor: -3.5%

What do the screens show for `COc1ccccc1Nc1nc(-c2ccc3c(c2)NC(=O)CO3)cs1`?
BAZ2B inh: -29.7%; PI5P4K alpha inh: 1.0; PLK1 PBD block: -8.1%; G9a inh: inconclusive; HP1b chromo inh: 33.0%; JMJD2A Tudor: -21.4%

What do the screens show for `CC(C)(C)C(=O)N(Cc1nc2ccccc2c(=O)[nH]1)Cc1cccs1`?
BAZ2B inh: -3.4%; PLK1 PBD block: -0.5%; G9a inh: -11.5%[59 µM]; HP1b chromo inh: 18.7%; JMJD2A Tudor: -5.5%

What do the screens show for `O=c1[nH]c(=O)c2nnc(N/N=C\c3ccc(O)cc3)nc2[nH]1`?
BAZ2B inh: inconclusive; PI5P4K alpha inh: inconclusive; PLK1 PBD block: -1.3%; G9a inh: 11.2µM*; HP1b chromo inh: 40.3%; JMJD2A Tudor: inconclusive

Results for O=C(NCc1ccccc1)c1cc(C2CCCN(C(=O)c3ccccc3)C2)on1 (stereo not drawn) ?
PI5P4K alpha inh: -11.8; PLK1 PBD block: -16.3%

Results for COc1ccc(/C=N/NC(=O)CNC(=O)COc2ccccc2)cc1 ?
BAZ2B inh: 9.1%; PI5P4K alpha inh: -4.5; PLK1 PBD block: -18.7%; G9a inh: 6.2%[59 µM]; HP1b chromo inh: 5.6%; JMJD2A Tudor: -6.4%

What do the screens show for `CCn1c(SCC(=O)c2ccc(O)c(O)c2)nnc1-c1ccccc1`?
BAZ2B inh: inconclusive; PI5P4K alpha inh: -15.6; PLK1 PBD block: -4.1%; G9a inh: 14.1µM*; HP1b chromo inh: 10.0%; JMJD2A Tudor: inconclusive

How did O=C(CCN1C(=O)/C(=C/c2ccccc2)SC1=S)Nc1ccccn1 do in these assays?
BAZ2B inh: inconclusive; PI5P4K alpha inh: 1.4; PLK1 PBD block: -18.4%; G9a inh: -10.6%; HP1b chromo inh: 25.5%; JMJD2A Tudor: inconclusive

What do the screens show for `COc1cc(Br)c(CN2CCCN(C)CC2)cc1OC`?
BAZ2B inh: -26.9%; PI5P4K alpha inh: -0.7; PLK1 PBD block: -8.0%; G9a inh: 70.8µM*; HP1b chromo inh: 29.1%; JMJD2A Tudor: -16.6%

Results for O=C(N/N=C/c1ccc2cccnc2c1)c1ccco1 ?
BAZ2B inh: 5.3%; PI5P4K alpha inh: -6.2; PLK1 PBD block: 1.0%; G9a inh: 28.2µM*; HP1b chromo inh: 23.9%; JMJD2A Tudor: -9.0%

Results for C/C=C/c1ccc(OCC(O)CNCC(c2ccc(OC)cc2)N(C)C)c(OC)c1 (stereo not drawn) ?
BAZ2B inh: 17.8µM*; PI5P4K alpha inh: -2.7; PLK1 PBD block: 2.3%; G9a inh: inconclusive; HP1b chromo inh: -14.9%; JMJD2A Tudor: 22.4µM*

What do the screens show for `Cc1ccc(S(=O)(=O)N(C(=O)c2ccncc2)c2ccc(OC(=O)c3ccncc3)c3ccccc23)c(C)c1`?
BAZ2B inh: inconclusive; PI5P4K alpha inh: 2.9; PLK1 PBD block: 13.4µM*; G9a inh: 1.58µM*; HP1b chromo inh: inconclusive; JMJD2A Tudor: inconclusive

How did C=CCc1ccc(OCC(O)CO)c(OC)c1 (stereo not drawn) do in these assays?
BAZ2B inh: -4.2%; PI5P4K alpha inh: 2.2; PLK1 PBD block: 0.3%; G9a inh: inconclusive; HP1b chromo inh: 20.2%; JMJD2A Tudor: -2.7%

How did COc1cccc(CN(C)CC(=O)Nc2cc(S(=O)(=O)N3CCCC3)ccc2Cl)c1OC do in these assays?
BAZ2B inh: 9.3%; PI5P4K alpha inh: 1.0; PLK1 PBD block: -4.4%; G9a inh: -21.3%; HP1b chromo inh: 42.4%; JMJD2A Tudor: -13.0%

What do the screens show for `Cc1ccc(Cl)cc1N1CCN(C(=O)Cn2ncc3c([nH]c4ccccc43)c2=O)CC1`?
BAZ2B inh: 1.4%; G9a inh: 0.8%[59 µM]; HP1b chromo inh: 3.0%; JMJD2A Tudor: -14.2%

What do the screens show for `O=C1CSC(=S)N1/N=C/c1cccnc1`?
BAZ2B inh: -3.2%; PI5P4K alpha inh: inconclusive; PLK1 PBD block: inconclusive; G9a inh: 7.08µM*; HP1b chromo inh: 5.8%; JMJD2A Tudor: -7.2%
